Experiment [1] addresses Peroxisome proliferator-activated receptor delta (Homo sapiens) (UniProt Q03181). Description: qHTS assay to identify small molecule agonists of the peroxisome proliferator-activated receptor delta (PPARd) signaling pathway (AID 743212; calls by dose curve). In outline:
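GeneBLAzer PPARd UAS-bla HEK293H cells (beta-lactamase reporter under UAS control), plated and rested 5 h at 37 C, then exposed to compounds in DMSO at 37 C; LiveBLAzer B/G FRET substrate added, 2 h room temperature, fluorescence read.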

Experiment [2] is described as follows: qHTS assay to identify small molecule antagonists of the peroxisome proliferator-activated receptor delta (PPARd) signaling pathway - cell viability counter screen (AID 743213). Also: nearly all actives have a fitted effect of over 50% in size. Also: potency is read from the fitted curve at half-maximal effect. In outline: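 Same-well viability: cells pre-incubated 5 h, dosed with compound plus 300 nM L165041, kept 17 h at 37 C, FRET substrate 2 h RT, then CellTiter-Glo 30 min RT and luminescence.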
Background: In qHTS, concentration-response curves come from the screen itself.

Experiment [3] addresses Peroxisome proliferator-activated receptor delta (Homo sapiens) (UniProt Q03181). Description: qHTS assay to identify small molecule antagonists of the peroxisome proliferator-activated receptor delta (PPARd) signaling pathway (AID 743215; active = well fitted inhibition curve with a large enough effect in the signal ratio in the repeat runs, not every such curve was filed as active; the % refers to the signal ratio;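 also: cells stimulated with agonist L165041 at 300 nM final during compound exposure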; also: potency is read from the fitted curve at half-maximal effect). In outline:
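With L165041 present at 300 nM final, compounds were incubated 17 h at 37 C on PPARd UAS-bla HEK293H cells. A FRET-based beta-lactamase substrate was then applied for 2 h at room temperature and fluorescence intensity recorded.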

Experiment [4] can be described thus: qHTS assay to identify small molecule agonists of the farnesoid-X-receptor (FXR) signaling pathway - cell viability counter screen (AID 743218). Also: nearly all actives have a fitted effect of over 45% in size. Also: potency is read from the fitted curve at half-maximal effect. In outline: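 After 16 h at 37 C with test compounds, FXR-bla HEK 293T cells were given LiveBLAzer B/G substrate for 2 h at RT and then CellTiter-Glo; luminescence was taken after 30 min.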
Experiment [5] is described as follows: qHTS assay to identify small molecule antagonists of the farnesoid-X-receptor (FXR) signaling pathway - cell viability counter screen (AID 743221; active = well fitted cell-killing curve with a large enough effect in the repeat runs, not every such curve was filed as active; also: nearly all actives have a fitted effect of over 50% in size; also: potency is read from the fitted curve at half-maximal effect). Summed up:
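Multiplexed counter screen: viability of FXR-bla HEK 293T cells under agonist stimulation by chenodeoxycholic acid (50 uM, final) and test compound for 16 h at 37 C, measured by CellTiter-Glo luminescence in the reporter wells.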

Experiment [6] in a line: qHTS assay to identify small molecule agonists of the vitamin D receptor (VDR) signaling pathway - cell viability counter screen (AID 743224). Also: nearly all actives have a fitted effect of over 50% in size. Also: potency is read from the fitted curve at half-maximal effect. Summed up:
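Here cell health was gauged by luminescent ATP detection (CellTiter-Glo, 30 min RT) in VDR-bla cells that had been incubated with test compounds for 16 h at 37C and 5% CO2.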

Experiment [7] can be described thus: qHTS assay to identify small molecule antagonists of the vitamin D receptor (VDR) signaling pathway - cell viability counter screen (AID 743225). Also: nearly all actives have a fitted effect of over 50% in size. Also: potency is read from the fitted curve at half-maximal effect. In outline:
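HEK293T VDR-bla; cpd + 1a,25-(OH)2D3 3 nM final, 16 h 37C/5% CO2; B/G FRET substrate 2 h RT; then CellTiter-Glo 30 min RT, luminescence.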

Experiment [8] in a line: qHTS assay to identify small molecule agonists of the NFkB signaling pathway - cell viability counter screen (AID 1159515; calls by dose curve; also: nearly all actives have a fitted effect of over 55% in size; also: potency is read from the fitted curve at half-maximal effect). Summed up:
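5 hr compound treatment of NFkB-bla ME-180 cells (2,000/well, seeded overnight beforehand), followed by reporter substrate for 1.5 hr. CellTiter-Glo added afterward; luminescence after 30 min RT.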

Experiment [9] is described as follows: qHTS assay to identify small molecule agonists of the endoplasmic reticulum stress response signaling pathway - cell viability counter screen (AID 1159517; calls by dose curve; also: nearly all actives have a fitted effect of over 50% in size; also: potency is read from the fitted curve at half-maximal effect). Summed up:
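Luminescence readout: CellTiter-Glo, 30 min RT, same wells as the ESRE-bla reporter read. HeLa ESRE-bla, 1,500 cells/well, o/n 37 C; cpd 5 hr 37 C/5% CO2.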

Experiment [10] in a line: qHTS assay to identify small molecule antagonists of the retinoid-related orphan receptor gamma (ROR-gamma) signaling pathway - cell viability counter screen (AID 1159520). Also: nearly all actives have a fitted effect of over 50% in size. Also: potency is read from the fitted curve at half-maximal effect. In outline: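 Tet-on ROR gamma CHO cells (1,000/well) were plated 4 hr, given compounds in DMSO for 2 hr at 37 C, then induced with 1 uM final doxycycline for 16 hr. Viability was read as ATP by CellTiter-Glo luminescence after 30 min.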

A short description of experiment [11]: qHTS assay to identify small molecule agonists of the AP-1 signaling pathway - cell viability counter screen (AID 1159525; calls by dose curve; also: nearly all actives have a fitted effect of over 55% in size; also: potency is read from the fitted curve at half-maximal effect). Summed up: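 ME-180 AP-1-bla, 2500 cells/well, Opti-MEM + 0.5% dialyzed FBS; overnight 37 °C; cpd 15-pt titration, 5 h 37 °C; CellTiter-Glo 30 min RT; luminescence read; normalised to TOAB and DMSO controls.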
Experiment [12] in a line: qHTS assay to identify small molecule agonists of the AP-1 signaling pathway (AID 1159526; calls by dose curve; also: potency is read from the fitted curve at half-maximal effect).
For experiment [13], the target named is Retinoic acid receptor RXR-alpha (Homo sapiens) (UniProt P19793). The experiment can be described thus: qHTS assay to identify small molecule agonists of the RXR signaling pathway (AID 1159527; calls by dose curve; also: nearly all actives have a fitted effect of over 35% in size). Summed up: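 Cells plated at 2,000/well, rested 5 hr at 37 C, pin-dosed with DMSO compound solutions, incubated 16 hr, then loaded with B/G FRET substrate for 2 hr at RT before dual-emission fluorescence reading.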

Experiment [14] deals with Bile acid receptor (Homo sapiens) (UniProt Q96RI1). Description: qHTS assay to identify small molecule agonists of the farnesoid-X-receptor (FXR) signaling pathway (AID 743220; active = well fitted activation curve with a large enough effect in the signal ratio in the repeat runs, not every such curve was filed as active; the % refers to the signal ratio). In outline:
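Beta-lactamase reporter under UAS control in GeneBLAzer FXR HEK 293T cells (5000/well) measured with LiveBLAzer FRET substrate after 2 h at room temperature. Compound exposure lasted 16 h at 37C.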

Experiment [15] in a line: qHTS assay to identify small molecule agonists of the RXR signaling pathway - cell viability counter screen (AID 1159529). Also: nearly all actives have a fitted effect of over 50% in size. Also: potency is read from the fitted curve at half-maximal effect. In outline: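 Steps: seed RXR-alpha-UAS-bla HEK 293T cells in assay medium containing 2% charcoal-stripped FBS; incubate 5 hr; add compounds in DMSO; incubate 16 hr at 37 C; after the bla read, add CellTiter-Glo and read luminescence at 30 min.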
In experiment [16] the target is Vitamin D3 receptor (Homo sapiens) (UniProt P11473). The experiment can be described thus: qHTS assay to identify small molecule agonists of the vitamin D receptor (VDR) signaling pathway (AID 743222; calls by dose curve). Summed up: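 VDR-bla cells were seeded, left 4 h, treated with compounds in DMSO for 16 h, incubated 2 h at RT with B/G FRET substrate, and read for fluorescence.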

Experiment [17] deals with Nuclear receptor ROR-gamma (Homo sapiens) (UniProt P51449). Description: qHTS assay to identify small molecule antagonists of the retinoid-related orphan receptor gamma (ROR-gamma) signaling pathway (AID 1159521; also: nearly all actives have a fitted effect of over 50% in size; also: potency is read from the fitted curve at half-maximal effect). Summed up:
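Cells were plated, rested 4 h at 37 C, exposed to compounds for 2 h, then given 1 uM final doxycycline hyclate to induce RORγ expression. After 16 h, ONE-Glo luminescence from the ROR response element reporter was measured.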

The target of experiment [18] is Bile acid receptor (Homo sapiens) (UniProt Q96RI1). Description: qHTS assay to identify small molecule antagonists of the farnesoid-X-receptor (FXR) signaling pathway (AID 743217; active = well fitted inhibition curve with a large enough effect in the signal ratio in the repeat runs, not every such curve was filed as active; the % refers to the signal ratio). Summed up: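 In this cell-based antagonist screen, inhibition of CDCA-driven (50 uM final) UAS-beta-lactamase expression in HEK 293T cells was measured by FRET fluorescence following 16 h compound exposure at 37 °C.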

Potency data for 5 compounds are collected here from PubChem BioAssay (Tox21).

Molecules are shown by their SMILES. Inconclusive results are not listed. Activity calls are given as the source filed them. Unless noted, calls follow the shape of the dose curve; as a rule, active = well fitted curve in the direction sought with a large enough effect in the repeat runs; inconclusive = weak or mixed curves; inactive = no such curve, though single readings can be large; an effect the other way counts as inactive or inconclusive.

Chain of Bile acid receptor (Homo sapiens) (Q96RI1 whole entry, looked up): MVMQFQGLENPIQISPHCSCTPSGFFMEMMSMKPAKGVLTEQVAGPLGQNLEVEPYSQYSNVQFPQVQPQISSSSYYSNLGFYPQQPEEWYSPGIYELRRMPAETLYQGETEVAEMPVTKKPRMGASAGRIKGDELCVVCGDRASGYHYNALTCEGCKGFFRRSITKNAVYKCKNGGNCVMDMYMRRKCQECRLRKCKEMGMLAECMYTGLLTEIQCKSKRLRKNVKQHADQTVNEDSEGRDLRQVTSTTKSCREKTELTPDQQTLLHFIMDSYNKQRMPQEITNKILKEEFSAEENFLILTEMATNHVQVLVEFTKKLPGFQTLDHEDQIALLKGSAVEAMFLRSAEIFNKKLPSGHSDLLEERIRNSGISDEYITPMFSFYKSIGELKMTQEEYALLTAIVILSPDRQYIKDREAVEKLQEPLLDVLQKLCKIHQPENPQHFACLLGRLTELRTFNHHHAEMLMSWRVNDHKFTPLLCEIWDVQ
Chain of Peroxisome proliferator-activated receptor delta (Homo sapiens) (Q03181 whole entry, looked up): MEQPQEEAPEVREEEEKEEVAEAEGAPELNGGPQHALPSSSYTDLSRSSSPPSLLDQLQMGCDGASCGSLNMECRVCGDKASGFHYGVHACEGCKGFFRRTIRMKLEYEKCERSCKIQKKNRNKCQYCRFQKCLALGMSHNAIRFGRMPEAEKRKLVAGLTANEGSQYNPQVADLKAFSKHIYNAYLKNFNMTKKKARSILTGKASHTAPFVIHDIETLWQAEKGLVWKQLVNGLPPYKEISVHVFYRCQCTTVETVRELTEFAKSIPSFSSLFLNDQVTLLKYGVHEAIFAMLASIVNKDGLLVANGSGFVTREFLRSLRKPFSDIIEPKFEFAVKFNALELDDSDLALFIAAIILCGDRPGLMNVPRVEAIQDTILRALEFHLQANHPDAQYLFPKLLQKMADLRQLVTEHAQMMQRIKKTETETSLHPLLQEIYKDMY
Chain of Vitamin D3 receptor (Homo sapiens) (P11473 whole entry, looked up): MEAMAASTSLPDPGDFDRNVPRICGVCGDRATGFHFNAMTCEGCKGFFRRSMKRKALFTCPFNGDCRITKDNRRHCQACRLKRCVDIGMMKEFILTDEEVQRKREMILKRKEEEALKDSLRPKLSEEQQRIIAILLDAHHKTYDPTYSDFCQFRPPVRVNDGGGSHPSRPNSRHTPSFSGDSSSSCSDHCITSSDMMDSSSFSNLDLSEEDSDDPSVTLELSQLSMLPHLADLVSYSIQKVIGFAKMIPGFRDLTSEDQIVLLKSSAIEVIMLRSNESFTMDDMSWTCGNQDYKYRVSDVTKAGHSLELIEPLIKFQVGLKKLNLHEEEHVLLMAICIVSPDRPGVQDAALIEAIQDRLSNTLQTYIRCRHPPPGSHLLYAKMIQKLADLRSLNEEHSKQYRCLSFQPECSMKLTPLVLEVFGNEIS
Chain of Retinoic acid receptor RXR-alpha (Homo sapiens) (P19793 whole entry, looked up): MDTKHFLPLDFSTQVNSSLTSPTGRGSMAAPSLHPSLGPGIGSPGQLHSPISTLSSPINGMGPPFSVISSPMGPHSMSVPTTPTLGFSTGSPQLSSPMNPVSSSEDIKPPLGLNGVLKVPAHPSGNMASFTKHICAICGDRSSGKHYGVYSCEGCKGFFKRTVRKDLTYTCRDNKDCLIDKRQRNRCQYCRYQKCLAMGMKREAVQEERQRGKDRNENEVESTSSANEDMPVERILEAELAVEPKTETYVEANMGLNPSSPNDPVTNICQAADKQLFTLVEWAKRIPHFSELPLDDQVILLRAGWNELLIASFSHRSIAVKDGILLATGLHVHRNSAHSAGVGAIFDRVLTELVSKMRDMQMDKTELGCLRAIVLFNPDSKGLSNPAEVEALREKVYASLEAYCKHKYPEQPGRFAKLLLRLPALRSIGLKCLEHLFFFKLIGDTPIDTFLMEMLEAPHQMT

On to `CC(=O)SC[C@@H](Cc1ccccc1)C(=O)NCC(=O)OCc1ccccc1`, for which the Potency result in experiment [1], in experiment [2], in [3], in [4], in experiment [5] and in experiment [6] was “inactive” each time. The Potency entry in [7], in experiment [8], in experiment [9], in experiment [10], in experiment [11] and in experiment [12] was “inactive” in each case. In [13], the Potency entry is “inactive”.
`C[n+]1cc2c3c(ccc2c2ccc4cc5c(cc4c21)OCO5)OCO3`: the Potency in [2] is 1840 nM (active); in experiment [3] it was 2590 nM (active); in experiment [4], 1460 nM (active); in [5] it was 1460 nM (active); in [6] it was 580 nM (active); in [7], 1310 nM (active). The Potency was 1170 nM (active) in experiment [8]; 1310 nM (active) in experiment [9]; 1640 nM (active) in experiment [10]; 2080 nM (active) in [11]; 1470 nM (active) in experiment [15]. The Potency entry in [14] is “inactive”.
For the compound `CCC1=C[C@@H]2CN(C1)Cc1c([nH]c3ccccc13)[C@@](C(=O)OC)(c1cc3c(cc1OC)N(C)[C@H]1[C@@](O)(C(=O)OC)[C@H](OC(C)=O)[C@]4(CC)C=CCN5CC[C@]31[C@@H]54)C2`, the Potency entry in experiment [3], in [16], in experiment [6], in experiment [8], in [9] and in experiment [10] was “inactive” in each case. Besides, the Potency result in experiment [11] is “inactive”. In [12], the Potency is 107 nM (active).
In the case of `[Cl][Au]([Cl])[Cl]`, the Potency was 9770 nM (active) in experiment [2]; 2750 nM (active) in [4]; 3470 nM (active) in experiment [5]; 3890 nM (active) in experiment [6]; 11000 nM (active) in experiment [7]; 5450 nM (active) in [17]. For the same compound, the Potency in experiment [15] was 24500 nM (active). For the same compound, the Potency result in [8], in experiment [9] and in experiment [11] was “inactive” in each case.
In the case of `O=C1c2c(O)ccc(Nc3ccc(CCO)cc3)c2C(=O)c2c([N+](=O)[O-])ccc(O)c21`, the Potency result in experiment [1], in [2], in experiment [18], in [4], in [14] and in experiment [5] was “inactive” throughout. In addition, the Potency result in experiment [6], in experiment [7], in experiment [8], in [9], in experiment [17] and in experiment [11] was “inactive” throughout. Moreover, the Potency entry in experiment [15] was “inactive”.
